The record followed here is the supplement of paper PMC10412459.

This experiment concerns K562 SF3B1 K700E vs K562 SF3B1 WT. The experiment can be described thus: surviving fraction ratio K562 SF3B1 K700E / K562 SF3B1 WT (each relative to DMSO); higher = less selective killing of SF3B1 K700E cells. Conditions: 5 days. A digest of the protocol:
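In 384-well plates holding 250 cells per well, isogenic K562 cells bearing an engineered mutant allele and matched wild-type cells received compounds from an in-house 80-compound library 24 h after seeding. Doses were 0.5, 1, 5, 10, 50, 100, 500 and 1,000 nM, with 5 d of continuous culture. Surviving fractions were taken from CellTiter-Glo readings and normalised to DMSO. The value reported is the mutant-over-wild-type ratio of these fractions.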

Take `COc1ccc(C2=N[C@@H](c3ccc(Cl)cc3)[C@@H](c3ccc(Cl)cc3)N2C(=O)N2CCNC(=O)C2)c(OC(C)C)c1` [Nutlin3]: the “surviving fraction ratio K562 SF3B1 K700E / K562 SF3B1 WT” value amounted to 1 (0.5nM); 0.984 (1nM); 0.843 (5nM); 0.873 (10nM); 0.861 (50nM); 0.781 (100nM). Also, the “surviving fraction ratio K562 SF3B1 K700E / K562 SF3B1 WT” value amounted to 0.767 (500nM) and 0.894 (1000nM).
On to `Cn1ncnc1[C@H]1c2n[nH]c(=O)c3cc(F)cc(c23)N[C@@H]1c1ccc(F)cc1` [talazoparib], for which the “surviving fraction ratio K562 SF3B1 K700E / K562 SF3B1 WT” value by setting is: (0.5nM) 0.824; (1nM) 0.778; (5nM) 0.775; (10nM) 0.743; (50nM) 0.552; (100nM) 0.571. The “surviving fraction ratio K562 SF3B1 K700E / K562 SF3B1 WT” value (500nM) was 0.794.
In the case of `C[C@]12CC[C@H](O)CC1=CC[C@@H]1[C@@H]2CC[C@]2(C)C(c3cccnc3)=CC[C@@H]12`, the “surviving fraction ratio K562 SF3B1 K700E / K562 SF3B1 WT” value (0.5nM) came out at 1.04; the “surviving fraction ratio K562 SF3B1 K700E / K562 SF3B1 WT” value (1nM) amounted to 0.918; the “surviving fraction ratio K562 SF3B1 K700E / K562 SF3B1 WT” value (5nM) amounted to 0.91; the “surviving fraction ratio K562 SF3B1 K700E / K562 SF3B1 WT” value (10nM) was found to be 0.915; the “surviving fraction ratio K562 SF3B1 K700E / K562 SF3B1 WT” value (50nM) came to 0.899; the “surviving fraction ratio K562 SF3B1 K700E / K562 SF3B1 WT” value (100nM) stood at 1.01. In addition, the “surviving fraction ratio K562 SF3B1 K700E / K562 SF3B1 WT” value by setting is: (500nM) 0.995; (1000nM) 0.937.
As for `COc1cc([C@@H]2c3cc4c(cc3[C@@H](O[C@@H]3O[C@@H]5CO[C@@H](C)O[C@H]5[C@H](O)[C@H]3O)[C@H]3COC(=O)[C@H]23)OCO4)cc(OC)c1O` [etoposide], the “surviving fraction ratio K562 SF3B1 K700E / K562 SF3B1 WT” value (0.5nM) was determined as 0.966; the “surviving fraction ratio K562 SF3B1 K700E / K562 SF3B1 WT” value (1nM) was found to be 0.974; the “surviving fraction ratio K562 SF3B1 K700E / K562 SF3B1 WT” value (5nM) was 0.905; the “surviving fraction ratio K562 SF3B1 K700E / K562 SF3B1 WT” value (10nM) is 0.771; the “surviving fraction ratio K562 SF3B1 K700E / K562 SF3B1 WT” value (50nM) amounted to 0.842; the “surviving fraction ratio K562 SF3B1 K700E / K562 SF3B1 WT” value (100nM) stood at 1.01. Moreover, the “surviving fraction ratio K562 SF3B1 K700E / K562 SF3B1 WT” value (500nM) came out at 1.72 and the “surviving fraction ratio K562 SF3B1 K700E / K562 SF3B1 WT” value (1000nM) was 1.51.
As to `COc1cc2ncnc(Nc3ccc(F)c(Cl)c3)c2cc1OCCCN1CCOCC1` [gefitinib], the “surviving fraction ratio K562 SF3B1 K700E / K562 SF3B1 WT” value is, setting by setting: (0.5nM) 0.645; (1nM) 0.787; (5nM) 0.848; (10nM) 0.768; (50nM) 0.792; (100nM) 0.802. Besides, the “surviving fraction ratio K562 SF3B1 K700E / K562 SF3B1 WT” value is, setting by setting: (500nM) 0.781; (1000nM) 0.907.
Take `CN(C)CC[C@H](CSc1ccccc1)Nc1ccc(S(=O)(=O)NC(=O)c2ccc(N3CCN(Cc4ccccc4-c4ccc(Cl)cc4)CC3)cc2)cc1[N+](=O)[O-]`: the “surviving fraction ratio K562 SF3B1 K700E / K562 SF3B1 WT” value by setting is: (0.5nM) 0.745; (1nM) 0.762; (5nM) 0.761; (10nM) 0.841; (50nM) 0.902; (100nM) 0.819. Further, the “surviving fraction ratio K562 SF3B1 K700E / K562 SF3B1 WT” value reads like this: (500nM) 0.908; (1000nM) 0.796.
`O=C(c1cc(Cc2n[nH]c(=O)c3ccccc23)ccc1F)N1CCN(C(=O)C2CC2)CC1` [olaparib]: the “surviving fraction ratio K562 SF3B1 K700E / K562 SF3B1 WT” value amounted to 0.978 (0.5nM); 0.979 (1nM); 0.926 (5nM); 0.839 (10nM); 0.947 (50nM); 1.02 (100nM). For the same molecule, the “surviving fraction ratio K562 SF3B1 K700E / K562 SF3B1 WT” value worked out at 1.1 (500nM) and 0.871 (1000nM).
